Screen size: about 300,000 compounds; about 37,000 (12%) were called active. This excerpt belongs to a sample that is enriched for actives. Values without a mark were called inactive. Rule as the data show it: active = max response mostly above about 13% (no sharp cut-off); inactive = mostly below about 14%.

A short description of the experiment: Cycloheximide Counterscreen for Small Molecule Inhibitors of Shiga Toxin. Also: read at 38.3 µM for the half of the compounds with a filed dose; 0% is about no effect. Conditions: cell reporter, cycloheximide protein synthesis inhibition counterscreen; hits give high values. On the technique in general: The purpose of a counterscreen is to sort out artefacts and off-target activity.
On to `Cc1ccc(OCC(=O)NC(C)c2ccccc2)cc1C` (stereo not drawn), for which the max response was -1.54%. The result for `O.O.O.O=S(=O)([O-])OC[C@H]1O[C@@H](O[C@]2(COS(=O)(=O)[O-])O[C@H](OS(=O)(=O)[O-])[C@@H](OS(=O)(=O)[O-])[C@@H]2OS(=O)(=O)[O-])[C@H](OS(=O)(=O)[O-])[C@@H](OS(=O)(=O)[O-])[C@@H]1OS(=O)(=O)[O-].[Al]` reads -3.55%; that for `CC(C)c1ccc(/C=C/C(=O)NNC(=O)c2cccnc2)cc1`, 10.9%; that for `CS(=O)(=O)Nc1ccccc1N=C(c1ccccc1)c1ccccc1`, -4.16%.

On to `CC(=O)N1CCOc2ccc(S(=O)(=O)N3CCN(c4cccc(C(F)(F)F)c4)CC3)cc21`, for which the max response is -4.21%. `O=C(CN1C(=O)CSC1=O)N1CCCC(Nc2ccc(F)cc2)C1` (stereo not drawn): the max response is -1.37%.

As to `Cc1ccnc(NC(=O)c2ccc(NC(=O)c3ccco3)cc2)c1`, the max response is 36.1% (active). For `CCN(CC(=O)NCc1cccs1)C(=O)c1ccccc1F`, the max response is -0.418%. The result for `O=S(=O)(Nc1cccc(Oc2ccc(Cl)cc2)n1)c1ccc(F)cc1` reads -1.16%. As for `CCC(C)NCCOCCOc1ccc(Br)cc1C` (stereo not drawn), the max response was -2.66%. The result for `CCC1CCCCN1C(=S)Nc1ccc(C(C)=O)cc1` (stereo not drawn) reads 8.58% (active); that for `Cc1cc(OC(C)C(=O)NC2CC(C)(C)NC(C)(C)C2)c2c(C)cc(=O)oc2c1` (stereo not drawn), 2.41%; that for `COc1ccc(-c2oc3ncn(Cc4ccco4)c(=N)c3c2-c2ccc(OC)cc2)cc1`, -1.11%. Take `O=c1cc(-c2ccc(O)cc2)oc2c(-c3cc(-c4cc(=O)c5c(O)cc(O)cc5o4)ccc3O)c(O)ccc12`: the max response is -11.1%. With `O=c1c(-c2ccccc2)coc2c(CN3CCOCC3)c(O)ccc12`, the max response is 5.61%. Turning to `Cc1ccc(Cl)cc1N1CCN(C(=O)c2cccc3c(=O)c(C)c(-c4ccccc4)oc23)CC1`, the max response is 3.64%. With `Cc1ccc(S(=O)(=O)N/N=C(\c2ccccc2)C2CC2)cc1` the figure was -0.529%; with `CNC(=S)N/N=C1\C2CN3CCN(C2)CC1(c1ccccc1)C3`, 0.185%; with `CCOC(=O)COn1c(=O)c(-c2ccc(OCC)cc2)[n+]([O-])c2ccccc21`, 21.8% (active).

On to `CC(C)(C)C(=O)CSc1nc2ccccc2o1`, for which the max response was 34.5% (active). `O=C(COC(=O)c1ccccn1)Nc1cccc2ccccc12`: the max response was -1.89%. With `Clc1ccccc1CSc1nnc(-c2ccco2)c(-c2ccco2)n1` the figure was 8.29%; with `Cc1cc(C)cc(NC(=O)NCc2ccccn2)c1`, -2.88%. As to `O=C(NCCN1CCOCC1)/C(=C/c1ccc(F)cc1)NC(=O)c1ccccc1`, the max response is -4.36%.

On to `CC/C(=N\NC(=O)c1ccccc1O)c1c(O)n(Cc2ccccc2)c(=O)[nH]c1=O`, for which the max response was 23% (active).

With `Cc1cc(C)cc(N(CC(=O)NC2CCCC2)C(=O)CCC(=O)Nc2cc(C)on2)c1`, the max response was -3.66%. The result for `CN(c1ccc(C(=O)NCCC2=CCCCC2)cc1)S(C)(=O)=O` reads 35.4% (active). With `Cc1ccc2c(c1)N(CC(=O)NCCCN1CCCCC1)C(=O)c1cccnc1O2` the figure was 1.05%. `Cc1cccc(OCC(=O)Nc2ccccc2F)c1`: the max response is 44.1% (active).

On to `Cc1nn(CC(=O)N/N=C/c2ccc(F)cc2)c(C)c1[N+](=O)[O-]`, for which the max response was -2.9%.

As for `CCOC(=O)c1ccc(NC(=O)Cn2nnc(-c3ccc(C)cc3)n2)cc1`, the max response is -3.53%.

With `Oc1ccccc1N1CCN(C(=S)NCc2ccccc2)CC1`, the max response is 31.8% (active). With `COC(=O)c1ccc(OC(=O)c2nn(C)cc2Cl)c(OC)c1` the figure was 8.01%; with `CC(C)C(=O)NCc1cc(-c2ccc(Cl)cc2)no1`, 8.48%; with `CCCCn1c(SCC(=O)N2CCOCC2)nc2c1c(=O)n(C)c(=O)n2C`, -6.86%. As for `CCOc1ccc(C2C(C#N)=C(N)N(N(C)C)C3=C2C(=O)CCC3)cc1` (stereo not drawn), the max response was 0.68%. With `CCn1cc(C(=O)NCc2ccc(OC)cc2OC)c(=O)c2ccc(C)nc21` the figure was -2.54%; with `COc1ccc(NC(=O)C(=O)NCC(=O)Nc2cccc(C(F)(F)F)c2)cc1`, -1.93%; with `CC(C)c1ccc(OCC(O)CN2CCN(c3ccccn3)CC2)cc1` (stereo not drawn), -1.42%. With `CC(=O)Nc1ccc(S(=O)(=O)N(C)c2nc3ccccc3nc2Cl)cc1` the figure was 18%. The result for `CC(=O)c1c(C)oc2ccc(NS(=O)(=O)c3ccc(C(=O)O)cc3)cc12` reads -0.66%; that for `CC1(C)CC(CNCCC(c2ccc(F)cc2)c2ccco2)CCO1` (stereo not drawn), 0.614%; that for `COc1ccc(C(=O)Nc2ccc(S(=O)(=O)Nc3onc(C)c3C)cc2)cc1OC`, -2.06%.

On to `O=C(Nc1ccon1)c1sc2ccccc2c1Cl`, for which the max response was 64.4% (active). With `Cn1nnc(NC(=O)CSc2ncn[nH]2)n1` the figure was -1.09%; with `COc1ccc(/C(C)=N/Nc2cc(C(F)(F)F)ccc2Cl)c(OC)c1`, -5.52%; with `CCCCn1c(O)c(C(CC)=NCc2ccco2)c(=O)[nH]c1=O`, -4.03%. As to `Cc1ccc2c(c1)N(CC(=O)N1CCOCC1)C(=O)CO2`, the max response was -3.08%. Consider `COCC(=O)Nc1c(C(=O)N2CCCC2)oc2ccccc12`, for which the max response is 9.66%. The result for `COC(=O)c1c(NC(=O)CN(c2ccc(C)c(C)c2)S(C)(=O)=O)sc2c1CCCC2` reads -3.45%; that for `C[C@@H](NC(=O)OC(C)(C)C)c1nnc(S(=O)(=O)Cc2ccccc2)o1`, 15.5% (active); that for `O=C(Nc1ccc(Cl)cc1)Nc1ccc(C(=O)N2CCOCC2)cc1`, 15.1%. Consider `COc1cccc(OC)c1C(=O)N1CCN(Cc2cccnc2)CC1`, for which the max response was -3.44%. With `O=C(CNc1cccc(S(=O)(=O)N2CCCCC2)c1)Nc1ccccc1F` the figure was -2.83%; with `C/C(=N\NC(=O)CC(C)C)c1c(C(F)(F)F)[nH]n(-c2nc3ccccc3s2)c1=O`, 35.6% (active).

With `O=C(Nc1cccc(F)c1)[C@@H]1CCCN1`, the max response was -0.0627%. With `O=C(/C=C/c1ccc(F)cc1)Nc1cccc(S(=O)(=O)Nc2cccc(C(F)(F)F)c2)c1` the figure was -2.37%; with `CC[C@H](C)[C@H](NC(=O)[C@H](Cc1ccc(O)cc1)NC(=O)[C@@H](NC(=O)[C@H](CCCN=C(N)N)NC(=O)[C@@H](N)CC(=O)O)C(C)C)C(=O)N[C@@H](Cc1cnc[nH]1)C(=O)N1CCC[C@H]1C(=O)N[C@@H](Cc1ccccc1)C(=O)O`, 16%; with `CN(CCc1ccccn1)C(=O)c1ccc(OC2CCN(CCc3ccccc3)CC2)cc1`, 17% (active). With `Cc1cc(C(=O)Nc2c(C)nn(Cc3ccccc3)c2C)on1` the figure was -4.11%; with `CC[C@@H]1Cc2cc(O)ccc2C2=C1c1ccc(O)cc1C[C@H]2CC`, -6.86%. With `CN(C)CCCNC(=S)N1CCC(c2nc3ccccc3[nH]2)CC1` the figure was -2.52%; with `c1ccc(C2CNCc3c2ccc2ccccc32)cc1` (stereo not drawn), -1.66%.
